Test results taken from PubChem BioAssay AID1508600 (Functional Genomics Laboratory (NCATS/FGL), 2020).
Hit rate of the full screen: of about 53,000 sequences, about 3,700 (7%) were called active. The entries come from a sample that favours actives as a whole. Unmarked numbers belong to inactive results.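 Rule for the calls: active = gene knockdowns whose robust z-score for IL-1 alpha signal is at least 2 or at most -2, so actives lie on both sides; inactive = the rest.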

Assay: Components of the Cytosolic LPS Sensing Pathway: Gene Identification via Genome-wide siRNA Screen;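 note: robust z of the log signal after scaling to non-targeting control siRNA wells of the plate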
Settings: RAW264.7 macrophages, IL-1a HTRF, actives lie on both sides, screened at 100 nM (by protocol), cells primed 5 h with Pam3CSK4 first
Method in brief: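 Cells (RAW264.7, 1×10^4 per well) were transfected with siRNA at 100 nM and cultured 48h at 37 degrees C. Pam3CSK4 was added for 5 hours; LipidA transfection followed for 24 hour. IL-1a was then measured by HTRF.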
For CCUCCUACUGUUUAAUGUUTT against Exd2, the z-score was 2.47 (active). GGAGUUGUCUACCAAAGUUTT against Reep5 showed a z-score of 0.609. For GGACAGCUACCUCAUCCAUTT against Lpcat3, the z-score was 2.08 (active). For GGUGCUGAAGAAGCACCAUTT against Stat5a, the z-score was 0.271. In the case of GCCGGAAUCAAGAUUAUCATT against Foxm1, the z-score is reported as -2.04 (active). Sequence GCAUGUGAUUACCUUUGUATT against Btbd10 has a z-score of 0.633. For GCAAAUCGACCACUUUCCGTT against Cacng2, the z-score was 4 (active). GGCCCACAGGAACAUCCUATT against Zbtb8b showed a z-score of -0.134. Work on “GGUUCUUUGGCUCUGUAUGTT against Atp5c1” yielded a z-score of -0.64. With CCGUGGAACUUAAAUAGUUTT against Pard6g the z-score was 2.66 (active). Work on CCUCCUCUCCUAAAUGCCUTT against Llcfc1 yielded a z-score of -1.23. For CGGUGAAAGACUUCAGUAUTT against Ppfibp1, the z-score was 0.578. With GGUAGAAGAAUUGUUUGUGTT against Tcp11l1 the z-score was 0.967. In the case of GGCCAGCAGACUAUUUAUUTT against Derl1, the z-score is reported as 0.304. GUUACAGUAUUCUAUGGGATT against Olfr1080 gave a z-score of 0.508. Work on CCUACAGUACUUCAAGCGGTT against Hip1 yielded a z-score of -1.37. Sequence GGAUAAAAUUGAGUCUAUGTT against Was has a z-score of 1.81. With GGAGAAGAUCACAAGAGGGTT against Slc35b1 the z-score was -0.736. In the case of GCCACUUACACUUACUUGATT against Olfr1331, the z-score is reported as -0.15. With CCGAGAUAUGAAUCAAAUUTT against Wars the z-score was 2.19 (active). For GGAUGUGACUCAGAUUGGGTT against Tmem171, the z-score was 0.0209. For GGUACUGACGCAUCUGAGGTT against Spata5l1, the z-score was 1.53. Work on GGAUUAAAUGGUGGUGGAGTT against Dnajb6 yielded a z-score of -1.1. Sequence CGGAAUGAUUCUGACUAAUTT against Mmp7 has a z-score of 0.546. Sequence “GAAGAGGGCACCUAGUUUCTT against Cox7b” has a z-score of 0.249. CGGCUUCUUAGGAAACUCUTT against Olfr358 showed a z-score of -0.369. CGUGGAAGCUGUGUUAUCUTT against Il34 gave a z-score of -0.112. GGUAAAUUCAACUGGAAGGTT against Lyar showed a z-score of 0.194. GGUCUAUCGCUUGCUUUUUTT against Abca2 gave a z-score of 1.67. In the case of GGAGUUGAAUGGCUCUGGATT against Usp26, the z-score is reported as -2.11 (active).
